Screening data: PubChem, National Center for Advancing Translational Sciences (NCATS)
HP1b binding inh: HTS for Inhibitors of HP1-beta Chromodomain Interactions with Methylated Histone Tails. Chromobox protein homolog 1 (Homo sapiens), P83916. AlphaScreen HP1-beta / biotin-H3K9me3 peptide binding. Potency, µM (titrated, usually from 114 µM), for inactives: at the top dose activity change, negative = inhibition, usual class: inhibitors. hit rate 0.56% among 390,000; further: nearly all actives have a fitted effect of over 70% in size
Target sequence (P83916 whole entry, looked up): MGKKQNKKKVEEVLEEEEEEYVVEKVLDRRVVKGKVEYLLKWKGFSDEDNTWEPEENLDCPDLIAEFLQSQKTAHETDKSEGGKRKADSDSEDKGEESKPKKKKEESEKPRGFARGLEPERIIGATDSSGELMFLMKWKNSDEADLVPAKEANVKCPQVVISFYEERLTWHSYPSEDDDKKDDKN
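Compound inhibition of the preformed complex between 50 nM HP1-beta and 50 nM biotinylated H3K9me3 peptide was read by AlphaScreen. Buffer was PBS pH 7.4 with 0.01% Tween-20. Incubations ran 30 min at room temperature, with 10 ug/mL donor/acceptor beads.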
ALOX12 inh: Primary qHTS assay for inhibitors of human arachidonate 12S-lipoxygenase (ALOX12): Round 2; Polyunsaturated fatty acid lipoxygenase ALOX12 (Homo sapiens), P18054; purified 12hLO, xylenol orange hydroperoxide absorbance; Potency, µM (doses to about 108 µM), for the others: at the top dose activity change, negative = inhibition, actives largely listed as inhibitors; hit rate 1.1% among 580,000; further: on the % scale 0 is the no-effect control and ±100 the full control effect
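Purified human 12hLO at 150 nM in 25 mM Hepes, 0.01% Triton X-100, pH 7.0, preincubated 15 min at room temperature with compound. Reaction started with 40 uM arachidonic acid, 30 min at room temperature. Hydroperoxide measured by Fe-xylenol orange, 573/405 nm absorbance ratio.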
Sfp inh: qHTS Assay for Inhibitors of Bacillus subtilis Sfp phosphopantetheinyl transferase (PPTase); 4'-phosphopantetheinyl transferase ffp (Bacillus subtilis), Q9F4F7; Biochemical Sfp PPTase activity, qHTS; Potency, µM, for the others: largest response in the series, negative = inhibition, actives largely listed as inhibitors; hit rate 3.5% among 310,000; AID 1490, 2009;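 further: the enzyme is Sfp with the accession as filed and its product quenches rhodamine fluorescence; 0% = enzyme reaction without inhibitor and -100% = no enzyme wells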
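With Hepes-Na pH 7.6 buffer containing 10 mM MgCl2, Sfp (15 nM) modified BHQ-2-YbbR (12.5 uM) using rhodamine-CoA (5 uM). Two reads 30 minutes apart at 525/598 nm yielded each well's rate.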
JMJD2A Tudor inh: qHTS Assay for Inhibitors of JMJD2A-Tudor Domain; AlphaScreen JMJD2A-Tudor / H3K4me3 peptide binding; Potency, µM (titrated, usually from 114 µM), inactives show at the top dose activity change, negative = inhibition, usual class: inhibitors; hit rate 4.4% among 390,000; further: on the % scale 0 is the no-effect control and ±100 the full control effect; nearly all actives have a fitted effect of over 50% in size
BAZ2B block: qHTS Assay for Inhibitors of BAZ2B; hit rate 4.4% among 360,000; Potency, µM (titrated, usually from 114 µM), for inactives: at the highest dose activity change, negative = inhibition, most hits filed as inhibitors; AlphaScreen BAZ2B-H3K14Ac peptide displacement; Bromodomain adjacent to zinc finger domain protein 2B (Homo sapiens), Q9UIF8; AID 504333, 2011; further: on the % scale 0 is the no-effect control and ±100 the full control effect; nearly all actives have a fitted effect of over 60% in size
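Compounds, titrated to a top concentration of 110 uM, were incubated 30 min at room temperature with preformed BAZ2B/acetyl-K14 H3 peptide complex (50 nM each). Proximity signal was measured by AlphaScreen after 20 min with beads.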
G9a inh: qHTS Assay for Inhibitors of Histone Lysine Methyltransferase G9a | Histone-lysine N-methyltransferase EHMT2 (Homo sapiens), Q96KQ7 | G9a H3K9 monomethylation, AlphaScreen, 2 h | Potency, µM (doses to about 102 µM), for inactives: top-dose activity, negative = inhibition, actives largely listed as inhibitors | hit rate 8.8% among 350,000 | AID 504332, 2011; further: on the % scale 0 is the no-effect control and ±100 the full control effect; nearly all actives have a fitted effect of over 75% in size
Target sequence (Q96KQ7 913-1193 limits assumed): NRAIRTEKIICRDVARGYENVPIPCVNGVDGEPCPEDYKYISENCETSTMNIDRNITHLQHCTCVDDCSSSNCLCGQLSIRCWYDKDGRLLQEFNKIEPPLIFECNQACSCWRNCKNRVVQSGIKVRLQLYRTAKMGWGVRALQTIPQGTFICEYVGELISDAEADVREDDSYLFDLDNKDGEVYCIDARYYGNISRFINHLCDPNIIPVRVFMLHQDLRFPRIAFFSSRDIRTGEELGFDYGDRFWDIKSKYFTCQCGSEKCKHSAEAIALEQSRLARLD
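Enzyme 20 nM + cpd, 15 min RT; add b-H3K9 pep 500 nM / SAM 20 uM; 2 h RT; anti-H3K9me1 Ab 0.5 ug/mL + SA donor / anti-rabbit acceptor beads 20 ug/mL each, 10 min; AlphaScreen read.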
Numbers without * were called inactive; ? = inconclusive; nt = no result shown; ! = repeats disagree; [ ] = dose if it differs, or a comment. Shown are actives, neighbours in structure and some others; about 8.7% of the full set was active somewhere. The call rests on the fitted dose curve; in most records, active means well fitted curve in the direction sought with a large enough effect; inconclusive means small, poorly fitted or top-dose-only effect, or another doubt; inactive means no such curve, though single readings can be large; an effect the other way counts as inactive or inconclusive. Potency means the concentration at half of the fitted maximal effect.

SMILES | HP1b binding inh | ALOX12 inh | Sfp inh | JMJD2A Tudor inh | BAZ2B block | G9a inh
Cc1ccc(N/N=C/C=C/c2ccco2)cc1 | ? | ? | nt | 50µM* | nt | nt
CCOC(=O)C1=C(NC(=S)NC(=O)c2ccccc2)c2ccccc2CC12CCCC2 | -25% | 20µM* | 9% | ? | -33% | -14%[59 µM]
CCOc1ccc(CN(CCc2ccc3c(c2)OCO3)Cc2ccc(CC)cc2)cc1 | -21% | ? | nt | 22µM* | 71µM* | ?
C[N+]1(CC(COCc2ccccc2)OC(=O)Cc2ccccc2)CCOCC1 (stereo not given) | -18% | 40µM* | 15% | ? | -6% | 8.9µM*
Cc1[nH]c2ccccc2c1C1=CCNCC1 | -9% | 10% | 1% | ? | ? | 50µM*
N#Cc1ccc(C(=O)N2C[C@@H]3C[C@H](C2)c2c(-c4cccs4)ccc(=O)n2C3)cc1 | nt | 13%[176 µM] | nt | nt | nt | nt
Cc1ccc(C)c(CC(=O)N2CCN(Cc3ccccc3)CC(O)C2)c1 (stereo not given) | nt | -4% | nt | nt | nt | nt
O=C(COc1ccc(Cl)cc1)N1CCN(Cc2ccccc2)CC1 | 21% | -4% | 3% | -5% | -5% | 5%[59 µM]
Cc1cc(/C=C2\C(=O)NC(=O)N(Cc3ccccc3)C2=O)c(C)n1C1CC1 | 16% | ? | -7% | ? | -14% | nt
COc1ccccc1CN1CCN(C(=O)COc2ccccc2)CC1 | ? | ? | -11% | 3.2µM* | ? | ?
COc1cc(C(c2c(C)[nH]n(-c3ccccc3)c2=O)c2c(C)[nH]n(-c3ccccc3)c2=O)cc(OC)c1OC | -8% | ? | -8% | ? | 45µM* | 15%[0.501 µM]
CC(C)=CCCC1(C)C=Cc2c(O)c3c(c(CC=C(C)C)c2O1)OC12C(=CC4CC1C(C)(C)OC2(C/C=C(/C)C(=O)O)C4O)C3=O (stereo not given) | nt | ? | 50µM* | nt | nt | nt
C1=C(c2ccccc2)CCNC1 | 9% | -3% | 5% | -12% | 3% | nt
O=C(CCc1ccccc1)N1[C@H]2CC[C@@H]1c1cnc(-c3ccc(F)cc3)nc1C2 | nt | -5% | nt | nt | nt | nt
O=C1CSC(c2ccc(F)c(Br)c2)c2cn[nH]c2N1 (stereo not given) | nt | -15% | nt | nt | nt | nt
CC(C)N1CCN(c2ccc(O)cc2)CC1 | ? | ? | -91% | ? | -6% | 8.9µM*
O=C1NC(=O)N(CCc2ccc(F)cc2)C(=O)/C1=C/c1ccco1 | 35µM* | ? | 50µM* | 40µM* | 10µM* | 10µM*
CN1CCN(S(=O)(=O)c2ccc(C3CCCCC3)cc2)CC1 | -8% | ? | nt | 89µM* | 7% | 8.9µM*
COc1cc2c(cc1OCC1CC1)NC(=O)C21CCN(C(=O)c2cccc(O)c2)CC1 | nt | 9%[176 µM] | nt | nt | nt | nt
Cc1nnc(C(C)N2CCN(C(=O)Cc3ccccc3C)CC2)o1 (stereo not given) | nt | 19% | nt | nt | nt | nt
CCOC(=O)[C@]12Cc3cc(OC)ccc3[C@H]1N(Cc1ccccc1)C(=O)c1ccccc12 | 38% | 3% | nt | -12% | nt | nt
COc1ccc(/C=N/NC(=O)c2cccc([N+](=O)[O-])c2)cc1OC | 43% | -12% | 7% | -7% | -15% | nt
COc1cc2c(cc1OCc1ccccc1)N(C(=O)c1ccccc1OC)CC21CCN(C)CC1 | nt | -6% | nt | nt | nt | nt
COCC(=O)N1CCC2(CC1)C(=O)Nc1cc(Oc3cccc(N(C)C)c3)c(OC)cc12 | nt | -2%[176 µM] | nt | nt | nt | nt
O=C1N(Cc2ccccn2)C[C@H]2CN(Cc3nccs3)CCN12 | nt | 105%[176 µM] | nt | nt | nt | nt
SMILES | HP1b binding inh | ALOX12 inh | Sfp inh | JMJD2A Tudor inh | BAZ2B block | G9a inh
Cc1ncc2c(n1)C[C@@H]1CC[C@H]2N1C(=O)c1cnccn1 | nt | 30% | nt | nt | nt | nt
COc1ccc(C(=O)N/N=C/C23CC[C@@H](O)CC2(O)CC[C@@H]2[C@@H]3CCC3(C)C(C4=CC(=O)OC4)CCC23O)cc1 (stereo not given in full) | -4% | 5% | 0% | -35% | -13% | 50µM*
O=C(NC1CCSC1=O)c1ccco1 (stereo not given) | nt | -1% | nt | nt | nt | nt
CCN(CC)c1ccc(/C=C2/C(=O)NC(=O)N(Cc3ccco3)C2=O)cc1 | -14% | ? | 50µM* | ? | 40µM* | ?
Nn1c(Cc2cccc3ccccc23)n[nH]c1=S | ? | ? | 7.1µM* | 10µM* | -34% | 3.5µM*
C1CCN(C2CCCNC2)CC1 (stereo not given) | nt | 9% | nt | nt | nt | nt
CCCc1c(C)nc(N2CCN(CC)CC2)[nH]c1=O | nt | -11% | nt | nt | nt | nt
COc1ccc(CN2CCN(C(=O)Cc3ccccc3)CC2)c(OC)c1 | ? | -19% | -14% | 2µM* | 56µM* | 20µM*
CNCc1cn(C[C@H]2CC3CCN2C[C@@H]3C(=O)Nc2ccccc2)nn1 (stereo not given in full) | nt | 55%[176 µM] | nt | nt | nt | nt
CN1CCN(Cc2cc(C(C)(C)C)c(O)c(C(C)(C)C)c2)CC1 | ? | ? | -18% | 2.2µM* | ? | 8.9µM*
CC(C)[N+](C)(CCC(C(N)=O)(c1ccccc1)c1ccccc1)C(C)C | ? | ? | -74% | 25µM* | -18% | -74%[2.33 µM]
CN(C)Cc1cn(C[C@H]2C[C@@H]3CCN2C[C@@H]3C(=O)Nc2nccs2)nn1 | nt | -4%[176 µM] | nt | nt | nt | nt
Cc1sc2c(c1C)C(c1ccc(F)cc1)=NCC(=O)N2CC(=O)Nc1cc(F)ccc1F | nt | -33% | nt | nt | nt | nt
O=C1NC(=O)N(c2ccccc2)C(=O)/C1=C\c1ccccc1[N+](=O)[O-] | 12% | ? | 22µM* | -9% | -8% | 28µM*
